According to PubChem BioAssay (NCATS):
Results filed as inconclusive are left out. Where a call stands in place of a potency, no number is given. Calls of active or inactive are those of the source. Calls follow the shape of the dose curve; as a rule, active = well fitted activation curve with a large enough effect; inconclusive = small, poorly fitted or top-dose-only effect; inactive = flat fitted curve, though single readings scatter.

assay: Primary redox qHTS assay for identification of artifact compounds. (AID 1845223); conditions: Amplex Red/HRP redox cycling with DTT, fluorescence; series mostly up to 53.8 µM
Procedure, shortened: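 Redox-cycling detection via DTT (250 uM final) oxidation coupled to Amplex Red (25 uM)/HRP (250 mU/mL) in HBSS. 15 min preincubation plus 30 min after DTT, room temperature. Ex/Em 525/598 nm; 4-parameter Hill fit against DMSO and 10 uM DA3003.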

Q: With `CC(C)c1nc(N(C)S(C)(=O)=O)nc(-c2ccc(F)cc2)c1/C=C/[C@@H](O)C[C@@H](O)CC(=O)O` as the compound, how does the Potency read?
A: inactive

Q: Which Potency does the source give for `CC(C)(C)NCC(O)COc1cccc2c1CCCC2=O` (stereo not drawn) here?
A: inactive

Q: With `Cn1c(=O)cc(N2CCCC(N)C2)n(Cc2ccccc2C#N)c1=O` (stereo not drawn) as the compound, how does the Potency read?
A: inactive

Q: With `CCC[C@@H]1C[C@@H](C(=O)N[C@@H]([C@H]2O[C@H](SC)[C@H](O)[C@@H](O)[C@@H]2O)[C@@H](C)O)N(C)C1` as the compound, how does the Potency read?
A: inactive

Q: Which Potency does the source give for `OC[C@H]1O[C@@H](Oc2cc(O)cc(-c3cc4ccc(O)cc4o3)c2)[C@H](O)[C@@H](O)[C@@H]1O` here?
A: inactive

Q: For `Cc1nnc(C(C)C)n1C1CC2CCC(C1)N2CCC(NC(=O)C1CCC(F)(F)CC1)c1ccccc1` (stereo not drawn), which Potency is on record?
A: inactive

Q: For `COC(=O)[C@@H]1C2CC3c4[nH]c5ccccc5c4CCN3CC2CC[C@@H]1O` (stereo partly drawn), which Potency is on record?
A: inactive

Q: For `C[C@@H]1C/C=C/C=C\C=C\C=C\[C@H](O[C@@H]2O[C@H](C)[C@@H](O)[C@H](N)[C@@H]2O)C[C@@H]2O[C@](O)(C[C@@H](O)C[C@H]3O[C@@H]3/C=C/C(=O)O1)C[C@H](O)[C@H]2C(=O)O`, which Potency is on record?
A: inactive

Q: For `CC(=O)Oc1cc2c(s1)CCN([C@H](C(=O)C1CC1)c1ccccc1F)C2`, which Potency is on record?
A: inactive

Q: Which Potency does the source give for `COc1cc(C(O)C(CO)Oc2ccc(CCCO[C@@H]3O[C@@H](C)[C@H](O)[C@@H](O)[C@H]3O)cc2OC)ccc1O` (stereo partly drawn) here?
A: inactive

Q: Which Potency does the source give for `CC(=O)N[C@H]1CCN(c2ccc(C3=NOC(CN[S+](=O)([O-])C(C)C)C3)cc2F)C1` (stereo partly drawn) here?
A: inactive

Q: Which Potency does the source give for `C=Cc1cc(O)cc2nc(-c3ccc(O)c(F)c3)oc12` here?
A: inactive

Q: With `CCC(C)C(=O)O[C@@H]1[C@@H](O)[C@@H](O[C@H]2O[C@H](CO)[C@@H](O)[C@H](O)[C@H]2O)O[C@H](CO)[C@H]1O` (stereo partly drawn) as the compound, how does the Potency read?
A: inactive
